From publication PMC4336329 (PLoS ONE, 2015)
About 14,000 (4.5%) of roughly 310,000 compounds showed an effect of 50% or more. Effects have a minus sign here. The list comes from a sample in which strong results are over-represented; it also holds similar structures and randomly drawn compounds.

Biological target: human ether-à-go-go-related gene (hERG) potassium channel (human, UniProt Q12809)
Test: primary screen, population patch clamp on CHO cells stably expressing hERG; higher = less effect of the substance
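Note: peak tail current of the secondary pulse compared with the same well before compound.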

human ether-à-go-go-related gene (hERG) potassium channel, sequence (Q12809 whole entry, looked up): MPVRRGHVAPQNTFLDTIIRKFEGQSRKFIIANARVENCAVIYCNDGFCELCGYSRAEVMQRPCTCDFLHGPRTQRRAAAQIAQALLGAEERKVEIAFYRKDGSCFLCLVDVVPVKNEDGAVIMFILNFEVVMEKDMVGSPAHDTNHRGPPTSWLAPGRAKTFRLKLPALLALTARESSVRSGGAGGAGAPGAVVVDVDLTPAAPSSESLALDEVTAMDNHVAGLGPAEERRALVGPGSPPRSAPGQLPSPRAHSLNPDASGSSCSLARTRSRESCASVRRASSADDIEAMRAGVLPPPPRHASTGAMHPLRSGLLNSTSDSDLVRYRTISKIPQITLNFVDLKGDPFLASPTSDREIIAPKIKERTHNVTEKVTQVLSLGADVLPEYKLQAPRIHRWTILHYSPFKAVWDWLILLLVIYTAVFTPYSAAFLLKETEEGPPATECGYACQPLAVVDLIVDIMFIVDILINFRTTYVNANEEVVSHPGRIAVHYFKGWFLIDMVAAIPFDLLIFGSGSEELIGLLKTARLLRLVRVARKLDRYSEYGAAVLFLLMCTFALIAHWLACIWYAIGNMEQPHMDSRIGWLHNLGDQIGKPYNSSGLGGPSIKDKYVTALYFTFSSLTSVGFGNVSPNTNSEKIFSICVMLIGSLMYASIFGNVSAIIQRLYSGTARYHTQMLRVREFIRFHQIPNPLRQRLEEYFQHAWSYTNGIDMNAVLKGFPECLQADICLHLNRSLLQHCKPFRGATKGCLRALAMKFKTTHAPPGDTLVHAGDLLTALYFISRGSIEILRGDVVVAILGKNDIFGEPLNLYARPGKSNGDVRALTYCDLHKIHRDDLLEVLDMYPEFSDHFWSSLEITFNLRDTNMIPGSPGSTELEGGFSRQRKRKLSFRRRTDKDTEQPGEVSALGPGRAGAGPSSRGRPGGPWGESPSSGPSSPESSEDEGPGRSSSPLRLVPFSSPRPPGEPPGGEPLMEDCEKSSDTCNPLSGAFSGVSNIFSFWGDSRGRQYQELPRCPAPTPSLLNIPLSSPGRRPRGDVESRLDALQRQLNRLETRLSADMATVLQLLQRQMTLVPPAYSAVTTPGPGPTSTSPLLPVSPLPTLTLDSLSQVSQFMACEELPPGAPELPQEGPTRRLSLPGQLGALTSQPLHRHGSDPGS

| SMILES | hERG current change (%, negative = inhibition) at 10uM [%] |
| --- | --- |
| Cc1ccccc1OCC(=O)OCC(=O)Nc1cc(C(F)(F)F)ccc1N1CCOCC1 | 12.9 |
| CC(=O)N1c2ccc(S(=O)(=O)NCCc3ccc(S(N)(=O)=O)cc3)cc2CC1C (stereo not drawn) | 13 |
| Cc1cc(-c2csc(N)n2)c(C)n1CCc1ccccc1.Cl | -12.4 |
| Cc1cc2c(C)nc(N/N=C/c3ccccc3)nc2o1 | -27.6 |
| O=C(OCC(=O)N1CCN(C(=O)c2ccco2)CC1)c1ccccc1Cc1ccccc1 | -56.3 |
| COc1cc(Cl)ccc1OCc1cc(C(=O)N(C)CC2CCCCO2)no1 (stereo not drawn) | -18.7 |
| Cn1nnc2cc(C(=O)NCc3ccco3)ccc21 | 1.15 |
| O=C(CN1C(=O)S/C(=C\c2cccc(Cl)c2)C1=O)NC1C=CS(=O)(=O)C1 (stereo not drawn) | 18.1 |
| CN1CCN(CCOCCOc2ccc(Br)cc2Cl)CC1.O=C(O)C(=O)O | -14.2 |
| COCCCNCCCCOc1ccc(Br)cc1C.O=C(O)C(=O)O | -64.6 |
| Cc1ccc(-c2nnc(N3CCN(C(=O)c4ccco4)CC3)c3ccccc23)cc1 | -75.2 |
| COc1ccc(OCC(O)CN2CCCC2)cc1 (stereo not drawn) | 15.2 |
| CCOC(=O)C1CCCN(S(=O)(=O)c2ccc3c4c2CC(=O)N4CC(C)S3)C1 (stereo not drawn) | -0.356 |
| CCSc1nc(-c2ccccc2)nc2c1CCCC2 | 7.26 |
| CCOc1ccc(N2CC(C(=O)Nc3c(C)n(C)n(-c4ccccc4)c3=O)CC2=O)cc1 (stereo not drawn) | 22.6 |
| Cn1c(SCC(=O)N/N=C/c2cc([N+](=O)[O-])ccc2O)nnc1-c1ccccc1 | 10.5 |
| CC(C)(C)c1ccc(-c2c(C#N)c(N)nc3c2CCCC3)s1 | -0.863 |
| Cc1nc(-c2cccnc2)sc1C(=O)Nc1ccc(Cl)cc1 | -29.2 |
| CCc1ccc(CNc2ccc3c(c2)ncn3CC)cc1 | -19.7 |
| CS(=O)(=O)Nc1cccc(C2=NN(S(=O)(=O)c3ccccc3)C(c3cccs3)C2)c1 (stereo not drawn) | -1.94 |
| O=C(CCn1c(=O)[nH]c2ccsc2c1=O)N1CCN(c2cccc(Cl)c2)CC1 | -52.3 |
| C=CCn1c(=N)c(C(=O)OCC)cc2c(=O)n3cccc(C)c3nc21 | -72.9 |
| COc1cccc(CN2CCN(C3CCN(c4ccccc4C)CC3)CC2CCO)c1 (stereo not drawn) | -66.2 |

| SMILES | hERG current change (%, negative = inhibition) at 10uM [%] |
| --- | --- |
| O=C(CN1CCN(S(=O)(=O)c2ccc(F)cc2)CC1)Nc1ccc(Cl)c(C(F)(F)F)c1 | 9.48 |
| N#CC(C#N)=C1C=CC=CN1/C(=C\c1ccco1)C(=O)c1ccc(Br)cc1 | -46.5 |
| O=C(NCc1ccccc1F)C1CCCN(c2cnccn2)C1 (stereo not drawn) | 13.4 |
| Cc1cc(Br)ccc1NC(=O)CN(C)C(=O)c1ccc(-n2cncn2)c([N+](=O)[O-])c1 | -64.4 |
| CCCc1ccc(-c2cc(C(=O)NN3CCOCC3)c3ccccc3n2)cc1 | -3.8 |
| COc1ccc(NC(=O)CSc2nnc(-c3ccccc3)n2N)cc1 | -4.04 |
| CCn1c(N2CCN(C(=S)NCC(C)C)CC2)nc2ccccc21 | -30.4 |
| CCOC(=O)C1CCCN(C(=O)CSc2nccn2C)C1 (stereo not drawn) | -0.344 |
| COc1cc2c(cc1OC)C(CC(=O)O)N(C(=O)CC1CCCC1)CC2 (stereo not drawn) | 20.6 |
| CCOC(=O)C1(Cc2cccc(OC)c2)CCN(C/C=C/c2ccccc2)CC1 | -75.9 |
| Cc1ccc(NC(=O)CSc2nnc(-c3cnccn3)n2C)cc1C | -5.78 |
| COc1cc(C)ccc1OCc1cc(C(=O)NCCN2CCOCC2)no1 | 2.08 |
| COc1ccc(-c2cn(Cc3ccc(C(N)=O)cc3)c(CCN)n2)cc1 | -13.9 |
| CCN(CC)C(=O)C1CCCN(c2ccc([N+](=O)[O-])cc2)C1 (stereo not drawn) | -52.2 |
| O=C(NCCNC(=O)c1ccccc1F)c1ccco1.O=C(O)C(=O)O | 13.9 |
| CCn1c(=S)ccc2ccc(OC)cc21 | -0.453 |
| O=C(c1cccc(F)c1)N1CCN(c2ccc([N+](=O)[O-])c3cccnc23)CC1 | -66.1 |
| CN(C)S(=O)(=O)c1ccc(N2CCCC2)c(C(=O)NNC(=O)COc2ccccc2F)c1 | -61.4 |
| COc1ccc(Nc2cnn(-c3nc4ccccc4s3)c(=O)c2Cl)cc1 | -3.58 |
| O=C(O)CCCN1C(=O)/C(=C\C(Cl)=C\c2ccccc2)SC1=S | 13.6 |
| CCN(Cc1ccccc1)C(=O)c1oc2ccc(S(=O)(=O)N3CCOCC3)cc2c1C | -6.06 |
| c1ccc2c3c([nH]c2c1)C(C1CCCCC1)N(Cc1ncc[nH]1)CC3 (stereo not drawn) | -39.5 |
